In PubChem BioAssay (NCI) one finds growth data, which are given here for 40 compounds.

About 83,000 compounds went through this panel and 20% of them were active in at least one assay; those are over-represented in the sample as a whole.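 Treatment: one concentration, 48 hours, 96-well format. Scoring: percent growth, with anything below 10 considered active.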 The source made the active and inactive calls.

This assay concerns MOLT-4 leukemia. Briefly: NCI-60 one-dose screen, 48 h (100 = growth as untreated, 0 = no growth, -100 = all killed). Particulars: 10 µM unless noted. The method, then: Growth inhibition of the MOLT-4 human tumor cell line is measured as a screen for anti-cancer activity. Cells are grown in 96 well plates and exposed to the test compound for 48 hours. Compounds are tested at a single concentration, which is 10^-5 M for most compounds. The reported endpoint is percent growth (GI% or GIPRCNT), where numbers from 0 - 100% represent growth inhibition, and numbers from -100% - 0 represent cell death. For example, a value of 40 represents 60% growth inhibition. A value of 0 means no net growth occurred over the course of the experiment. A value of -40 indicates 40% of cells at the beginning of the experiment died by the end of the experiment. A value of -100 means all cells are dead at the end of the experiment.
NCI-60 Human Tumor Cell Lines Screen was performed using the standard one-dose NCI protocol, which is described in more detail at https://dtp.cancer.gov/discovery_development/nci-60/default.htm.
Compounds with GIPRCNT values below 10 were considered active. Activity score was based on GIPRCNT using the following formula: […]
Score is 0 for GIPRCNT values of 100 or above, 50 for GIPRCNT values of 0, and 100 for GIPRCNT values of -100.
Take `COc1ccc(C2CC(c3cccc(Nc4nc(Cl)nc5cc(OC)c(OC)cc45)c3)=Nc3c(N)nc(N)nc3N2)cc1` (stereo not given): the growth was 43.6% (inactive).

As to `COc1ccc(OC)c(-c2nc(SCC(=O)c3ccc(Br)cc3)nc(Nc3ccc(S(N)(=O)=O)cc3)c2C#N)c1`, the growth was 28.5% (inactive).

`CC(=O)Nc1cccc(Nc2nc(N[C@@H](C)c3ccccc3)c3ccccc3n2)c1`: the growth is -17% (active).

For `COc1cc(-c2nc(SC(C)C)n(C(C)C)c(=O)c2C#N)ccc1OCc1ccccc1`, the growth was 22.1% (inactive).

Regarding `C#Cc1nc(/C=C/C(=O)c2nccn2C)cs1`, the growth is -31.2% (active).

As to `CCN(CC)c1ccc2c(c1)Oc1nc(N)c(C#N)c(N)c1C2Sc1ccc(C)cc1` (stereo not given), the growth was -14.2% (active).

In the case of `Oc1cccc2ccc(-c3nnc(SCc4ccc(O)c5ncccc45)n3-c3ccccc3)nc12`, the growth is 12.2% (inactive).

`O=C(CSc1nc2ccccc2c(=O)n1-c1ccc(Cl)cc1)N/N=C/c1ccc(N2CCCCC2)cc1`: the growth is 92% (inactive).

As for `Cc1ccc(-c2nn(-c3ccccc3)cc2/C=C/C(=O)c2ccc(NC(=O)CCCCCCC(=O)NO)cc2)cc1`, the growth was 38.5% (inactive).

Regarding `Cc1ccc2c(c1)C13C(=C2Br)CCCN1C(=O)c1ccccc13` (stereo not given), the growth is 79.8% (inactive).

With `O=C(Nc1ccc(F)c(F)c1)c1cc(-c2ccc(F)cc2F)ccc1O`, the growth is 2.67% (active).

Turning to `C=C(C)[C@@H]1CC[C@]2(COC)CC[C@]3(C)[C@H](CC[C@@H]4[C@@]5(C)CCCNC(C)(C)[C@@H]5CC[C@]43C)[C@@H]12`, the growth is -32.3% (active).

Regarding `O=S(=O)(NCCCNc1nccc(-c2[nH]c(-c3ccccc3)nc2-c2ccc(Cl)c(O)c2)n1)c1ccc(Br)cc1`, the growth was 22.8% (inactive).

Regarding `NC(=O)c1c(NC(=O)c2ccc(F)cc2F)sc2c1CCC(=O)C2`, the growth was 40.6% (inactive).

Consider `CC1=N[C@@H]2CN(C(=O)OC(C)(C)C)C[C@@H]2n2c1cc1ccccc1c2=O`, for which the growth is 106% (inactive).

For the compound `COc1cc(OC)cc(C(=O)Nc2cccc(C#Cc3cccc4[nH]nc(N)c34)c2)c1`, the growth was 20.5% (inactive).

With `CN(C)C(=O)c1cc(-c2ccc3ncnc(NCc4ccccc4)c3c2)cnc1N`, the growth was 96.8% (inactive).

`O=C1CCCc2nc(Nc3ccc(S(=O)(=O)Nc4ccc([N+](=O)[O-])cc4)cc3)ncc21`: the growth is 101% (inactive).

In the case of `COc1ccc(C2c3sc4c(C)cccc4c3Oc3nc(CC(=O)Nc4ccccc4)[nH]c(=O)c32)cc1` (stereo not given), the growth was 101% (inactive).

For the compound `O=C1[C@@H]2Cc3c([nH]c4ccccc34)[C@H](c3c(Cl)cccc3Cl)N2C(=O)CN1C1CCN(CC2CCCCC2)CC1`, the growth is 19.5% (inactive).

Consider `FC(F)(F)c1cc(Nc2cccc(Oc3ccc(NC4=NCCN4)nc3)c2)ccc1Cl`, for which the growth was 9.2% (active).

Regarding `CCOC(=O)c1c(Nc2ccccc2)nn2c(-c3cccs3)ccnc12`, the growth was 74.5% (inactive).

As to `NS(=O)(=O)c1ccc(-n2cc(-c3cccc(NC(=O)c4ccc(N5CCOCC5)c(C(F)(F)F)c4)c3)nn2)cc1`, the growth is 11% (inactive).

`N#Cc1cccc(/C(N)=N/C(N)=N/c2nc3ccccc3s2)c1`: the growth is 27.7% (inactive).

In the case of `Cc1cccc(/C=C/C(=O)Nc2ncc(Cc3cccc(C)c3)s2)c1`, the growth was 22% (inactive).

Turning to `O=C(Nc1nonc1-c1ccccc1)c1ccc(C(F)(F)F)cc1`, the growth is 69.1% (inactive).

On to `CCC(NC(c1cc2cccc3ccc4cccc1c4c32)c1nnnn1C(C)(C)C)C1CCCCC1` (stereo not given), for which the growth is 47.2% (inactive).

On to `O=C(NNc1nc2cc(F)c(F)cc2n2c(CN3CC4CNCC4C3)ccc12)c1ncccn1` (stereo not given), for which the growth was -6.62% (active).

As for `N#C/C(=C\c1ccc(-c2ccc(Cl)cc2Cl)o1)c1ccc(F)cc1`, the growth was 93.8% (inactive).

Turning to `COc1ccc(NCc2cn(-c3ccc(C(=O)O)cc3)nc2-c2cc(C(F)(F)F)cc(C(F)(F)F)c2)cc1`, the growth was 86.4% (inactive).

On to `N#Cc1cnc2ccc(-c3cnc(N)nc3)cc2c1N1CCc2cc(F)c(Cl)cc21`, for which the growth is 0.22% (active).

For the compound `NC(N)=Nc1ccc(Oc2cccc(NC(N)=Nc3ccc(Cl)c(C(F)(F)F)c3)c2)cn1`, the growth was 23.6% (inactive).

Regarding `COc1ccc(NC(=O)CSc2nnc(-c3ccc4nc(-c5ccc(OC)c(OC)c5)[nH]c4c3)o2)cc1OC`, the growth is 86.6% (inactive).

With `COc1ccccc1-n1cc(C#N)c(N)c1C(=O)c1ccc(C)cc1`, the growth is 83.1% (inactive).

On to `COc1cc(-c2nn(C(C)(C)C)cc2-c2ccnc(NCCCNS(=O)(=O)c3ccccc3)n2)ccc1Cl`, for which the growth was 59.6% (inactive).

In the case of `Cc1ccc2c(c1)Oc1nc(N)c(C#N)c(N)c1C2Sc1ccc(F)cc1` (stereo not given), the growth was -16.6% (active).

As to `O=C(CN1CCN(c2cc(=O)[nH]c3ccc(F)cc23)CC1)Nc1ccc(Cl)cc1`, the growth was 92.4% (inactive).

As to `NS(=O)(=O)c1ccc(Nc2cc(-c3ccccc3)nc(SCC(=O)c3ccccc3)n2)cc1`, the growth was 105% (inactive).

Regarding `COc1c(N2CC3CCCNC3C2)c(F)cc2c(=O)c(C(=O)N/N=C/c3ccc(Br)cc3)cn(C3CC3)c12` (stereo not given), the growth was 54.9% (inactive).

Turning to `COc1cc(Nc2c(C#N)cnn3cc(-c4cnn(CC(C)(C)O)c4)cc23)ccc1Cl`, the growth was 36.7% (inactive).
